# TDP1 block: blocks human tyrosyl-DNA phosphodiesterase 1; Q9NUW8; recombinant TDP1, AlphaScreen DNA substrate cleavage; Potency, µM (titrated, usually from 130 µM), inactives show at the top dose activity change, negative = inhibition, actives largely listed as inhibitors; actives 0.28% (n = 350,000); note: % is set by controls: 0 for no effect and ±100 for the full control effect; nearly all actives have a fitted effect of over 40% in size
# Target sequence (Q9NUW8 whole entry, looked up): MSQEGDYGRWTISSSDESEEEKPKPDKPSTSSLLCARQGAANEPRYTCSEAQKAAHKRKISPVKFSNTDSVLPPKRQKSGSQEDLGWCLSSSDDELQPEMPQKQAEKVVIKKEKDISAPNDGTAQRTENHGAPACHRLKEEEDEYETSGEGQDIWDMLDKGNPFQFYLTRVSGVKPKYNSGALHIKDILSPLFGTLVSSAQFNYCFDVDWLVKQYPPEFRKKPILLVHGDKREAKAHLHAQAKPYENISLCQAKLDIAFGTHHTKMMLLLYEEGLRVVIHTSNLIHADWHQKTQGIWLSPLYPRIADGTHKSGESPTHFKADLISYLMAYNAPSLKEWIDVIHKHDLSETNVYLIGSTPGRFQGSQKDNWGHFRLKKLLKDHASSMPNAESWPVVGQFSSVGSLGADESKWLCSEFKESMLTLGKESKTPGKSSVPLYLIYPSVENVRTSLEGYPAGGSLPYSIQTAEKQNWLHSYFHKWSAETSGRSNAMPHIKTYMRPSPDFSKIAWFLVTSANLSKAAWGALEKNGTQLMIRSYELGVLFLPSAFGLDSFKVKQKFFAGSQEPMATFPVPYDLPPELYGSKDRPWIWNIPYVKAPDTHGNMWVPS
#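 Tdp1 1 nM final; 15 min RT w/ cpd; substrate 15 nM, 5 min; beads 10 ug/ml, 10 min; AlphaScreen read. Neg ctrl: no enzyme.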
# G9a block: blocks human histone lysine methyltransferase G9a | Q96KQ7 | G9a H3K9 monomethylation, AlphaScreen, 2 h | Potency, µM (titrated, usually from 102 µM), without a hit: at the highest dose activity, negative = inhibition, most hits filed as inhibitors | actives 8.8% (n = 350,000) | AID 504332; note: % is set by controls: 0 for no effect and ±100 for the full control effect; nearly all actives have a fitted effect of over 75% in size
#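 G9a (20 nM) preincubated 15 min RT with compounds, then 500 nM biotinylated H3K9 peptide and 20 uM SAM added; 2 h RT reaction. Monomethyl-H3K9 product detected by AlphaScreen with anti-H3K9me1 antibody, streptavidin donor and anti-rabbit IgG acceptor beads.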
# JMJD2A Tudor: blocks the human JMJD2A Tudor domain; Potency, µM (highest dose often 114 µM), for inactives: at the highest dose activity change, negative = inhibition, hits mostly inhibitors; O75164; AID 504339; AlphaScreen JMJD2A-Tudor / H3K4me3 peptide binding; actives 4.4% (n = 390,000); note: % is set by controls: 0 for no effect and ±100 for the full control effect; nearly all actives have a fitted effect of over 50% in size
# BAZ2B block: inhibitors of human BAZ2B bromodomain. Q9UIF8. AlphaScreen BAZ2B-H3K14Ac peptide displacement. Potency, µM (series often up to 114 µM), for the others: top-dose activity change, negative = inhibition, most hits filed as inhibitors. actives 4.4% (n = 360,000); note: % is set by controls: 0 for no effect and ±100 for the full control effect; nearly all actives have a fitted effect of over 60% in size
#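 Compounds, titrated to a top concentration of 110 uM, were incubated 30 min at room temperature with preformed BAZ2B/acetyl-K14 H3 peptide complex (50 nM each). Proximity signal was measured by AlphaScreen after 20 min with beads.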
# Sfp PPTase inh: blocks B. subtilis Sfp PPTase activity | Q9F4F7 | Biochemical Sfp PPTase activity, qHTS | Potency, µM, without a hit: largest response in the series, negative = inhibition, most hits filed as inhibitors | actives 3.5% (n = 310,000) | AID 1490;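 note: the enzyme is Sfp with the accession as filed and its product quenches rhodamine fluorescence; 0% = enzyme reaction without inhibitor and -100% = no enzyme wells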
#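 Buffer: 50 mM Hepes-Na pH 7.6, 10 mM MgCl2, 0.01% Nonidet P-40, 0.01% BSA. Enzyme 15 nM, pre-exposed to compound 15 min; substrates then added and fluorescence change tracked over 30 min.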
# HP1b binding inh: HP1-beta chromodomain-methylated histone interaction inhibition | P83916 | AlphaScreen HP1-beta / biotin-H3K9me3 peptide binding | Potency, µM (top dose mostly 114 µM), for inactives: top-dose activity change, negative = inhibition, actives largely listed as inhibitors | actives 0.56% (n = 390,000); note: nearly all actives have a fitted effect of over 70% in size
#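 AlphaScreen: HP1-beta (50 nM) preformed 30 min with biotin-H3(1-18)K9me3 peptide (50 nM) in PBS pH 7.4, 0.01% Tween-20. Compound added for 30 min at RT, then streptavidin donor/nickel chelate acceptor beads (10 ug/mL) for 30 min.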
# * hit, by the source's call; ? = inconclusive; / = no result shown; [ ] = another dose, or the depositor's remark. This is a sample that favours compounds with a hit; in the whole collection about 12% have one here. Calls come from the whole dose curve; as a rule, active = well fitted curve in the direction sought with a large enough effect; inconclusive = small, poorly fitted or top-dose-only effect, or another doubt; inactive = no such curve, though single readings can be large; an effect the other way counts as inactive or inconclusive. Potency is the fitted concentration of half-maximal effect.
SMILES,TDP1 block,G9a block,JMJD2A Tudor,BAZ2B block,Sfp PPTase inh,HP1b binding inh
Oc1ccc2ccccc2c1CNc1ccccn1,/,8.91µM*,-18.1%,-13.4%,-4.8%,28.0%
CC1(C)CC(=O)C=C(NC2=CC3OC(c4ccccc4)OCC3OC2=O)C1 (centres undefined),0.0%,?,-11.0%,-0.4%,28.2µM*,22.1%
C#CCOCCOCCOCCNc1nc(N2CCN(C(=O)[C@H](CCCCN)n3cc(CN)nn3)CC2)nc(N2CCN(C(=O)[C@H](CCC(=O)O)n3cc(CN)nn3)CC2)n1,1.8%,/,?,/,/,37.0%
COc1ccc(NC2=C(C(C)=O)C(c3ccc(N(C)C)cc3)C(C(C)=O)C(C)(O)C2)cc1 (centres undefined),7.9%,20µM*,-23.2%,-2.9%,-2.3%,2.1%
O=C1CCCC=C1[C@@H](O)CCOC(c1ccccc1)(c1ccccc1)c1ccccc1,0.6%,/,/,/,12.0%,/
CCC(=O)N(CCC(c1ccc(C)cc1)c1ccco1)Cc1ccco1 (centres undefined),5.9%,?,?,50.1µM*,?,-8.8%
Nc1ccc(N2CCN(CCCCN3C(=O)C4CCCN4C3=O)CC2)cc1 (centres undefined),10.5%,10µM*,?,?,-8.5%,-28.2%
CC1CCCCC1NC(=O)CCCCn1c(=O)[nH]c2ccsc2c1=O (centres undefined),-15.0%,2.3%,-9.3%,-1.7%,16.5%,15.7%
Cc1cccc(-n2c(CNC(=O)c3ccc(S(=O)(=O)N4CCCC4)cc3)n[nH]c2=S)c1,?,0.708µM*,10µM*,-3.6%,-16.6%,14.1%
COCCN1CN(S(=O)(=O)c2ccccc2)c2nc3ccccc3nc21,-12.0%,-45.3%[12.7 µM],-18.1%,2.1%,23.1%,19.8%
CCC1=NN2C(=N)/C(=C/c3ccc(OS(=O)(=O)c4ccc(C)cc4)c(OC)c3)C(=O)N=C2S1,3.0%,-5.6%,-30.3%,-1.6%,-4.5%,-16.9%
Cc1cc2c(s1)c1cnn(Cc3c(F)c(F)c(C(F)(F)F)c(F)c3F)c(=O)c1n2C,/,/,-24.7%,/,/,/
COc1cc(/C=N/Nc2nncn2/N=C/c2ccc(O)c(OC)c2)ccc1O,0.0%,-14.7%,-22.2%,-9.2%,?,33.2%
COc1ccc(-c2oc3ncn4nc(-c5ccccc5O)nc4c3c2-c2ccc(OC)cc2)cc1,-0.4%[12.3 µM],17.6%[59 µM],4.6%,4.5%,/,20.0%
Cn1c(=O)c2c(nc(N/N=C/c3ccco3)n2C)n(C)c1=O,7.1%,/,-11.5%,-35.5%,17.8µM*,26.7%
CCN(CC(=O)Nc1ccc(NC(C)=O)cc1)C(=O)c1cccc(S(=O)(=O)N2CCc3ccccc3C2)c1,/,3.16µM*,-6.2%,-5.7%,/,27.8%
O=C(CSc1nc2c(cnn2-c2ccc(F)cc2)c(=O)[nH]1)Nc1ccc(Br)cc1,-5.9%,-28.5%[59 µM],?,-16.1%,/,9.6%
CCOC(=O)C1C(=O)NC(SCC(=O)Nc2nccs2)=C(C#N)C1c1ccccc1OCC (centres undefined),4.9%,1.58µM*,56.2µM*,-35.2%,14.1µM*,?
CCOC(=O)C1CCCN(Cc2cn3c(-c4ccc(Br)cc4)nnc3s2)C1 (centres undefined),6.6%,-12.9%[59 µM],0.3%,3.1%,/,29.7%[57 µM]
COc1ccc2[nH]c3c(N4CCN(Cc5ccc6c(c5)OCO6)CC4)ncnc3c2c1,8.8%,50.1µM*,?,50.1µM*,-5.0%,-25.4%
O=C1C=C(Nc2cccc3cccnc23)c2ccccc2C1=O,9.7%,35.5µM*,56.2µM*,56.2µM*,-24.6%,?
COc1cc(CCC(N)c2cccc(O)c2)cc(OC)c1OC (centres undefined),/,/,-22.2%,/,/,2.3%
O=S(=O)(NCCN1CCOCC1)c1cccs1,2.5%,39.8µM*,-9.9%,-0.7%,15.5%,35.3%
Cc1ccc(C(=O)N(Cc2ccco2)Cc2ccco2)cc1,4.7%,?,-29.2%,?,/,12.5%
O=[N+]([O-])c1ccc(C=NNc2ccc(S(=O)(=O)O)cc2)cc1,/,/,79.4µM*,/,/,2.0%[57 µM]
CCOc1cc(/C=C/C(=O)O)ccc1OCCO,0.0%,8.4%,35.5µM*,-13.3%,-4.2%,4.1%
Cc1cc2c(s1)c1cnn(Cc3ccc(C(F)(F)F)cc3F)c(=O)c1n2C,-2.5%,/,?,/,/,/
O=C(Cn1cnc([N+](=O)[O-])n1)N/N=C/c1cc(Cl)ccc1O,8.9%,8.3%,31.6µM*,28.2µM*,21.2%,19.4%
COc1ccc(OCC(=O)Nc2nnc(S(=O)(=O)N3CCCCCC3)s2)cc1,0.0%,-21.3%[59 µM],-9.9%,-8.2%,7.4%,43.0%
